Laboratory results reported in PubChem BioAssay (NCATS).
“And” between values parts separate entries of the source, which are not always exact repeats. Equal entries are not always repeated. Records with an inconclusive call do not appear. Where a structure was tested more than once in an assay, its records may differ in their call. The source made the active and inactive calls. Unless noted, the call rests on the fitted dose curve; in most records, active means well fitted curve in the direction sought with a large enough effect; inconclusive means small, poorly fitted or top-dose-only effect, or another doubt; inactive means no such curve, though single readings can be large; an effect the other way counts as inactive or inconclusive.

How the values were obtained:
[1] = target: Glucocorticoid receptor (Homo sapiens) (UniProt P04150); experiment: GR-GFP Redistribution (AID 450;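 active means compounds whose dose series gives a full or clear partial fitted curve of increased nuclear translocation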; further: potency means the concentration at half of the fitted maximal effect); settings: U2OS GR-GFP nuclear translocation, laser cytometry, 2 h
Glucocorticoid receptor (Homo sapiens), sequence (P04150 whole entry, looked up, the tested form may be a part): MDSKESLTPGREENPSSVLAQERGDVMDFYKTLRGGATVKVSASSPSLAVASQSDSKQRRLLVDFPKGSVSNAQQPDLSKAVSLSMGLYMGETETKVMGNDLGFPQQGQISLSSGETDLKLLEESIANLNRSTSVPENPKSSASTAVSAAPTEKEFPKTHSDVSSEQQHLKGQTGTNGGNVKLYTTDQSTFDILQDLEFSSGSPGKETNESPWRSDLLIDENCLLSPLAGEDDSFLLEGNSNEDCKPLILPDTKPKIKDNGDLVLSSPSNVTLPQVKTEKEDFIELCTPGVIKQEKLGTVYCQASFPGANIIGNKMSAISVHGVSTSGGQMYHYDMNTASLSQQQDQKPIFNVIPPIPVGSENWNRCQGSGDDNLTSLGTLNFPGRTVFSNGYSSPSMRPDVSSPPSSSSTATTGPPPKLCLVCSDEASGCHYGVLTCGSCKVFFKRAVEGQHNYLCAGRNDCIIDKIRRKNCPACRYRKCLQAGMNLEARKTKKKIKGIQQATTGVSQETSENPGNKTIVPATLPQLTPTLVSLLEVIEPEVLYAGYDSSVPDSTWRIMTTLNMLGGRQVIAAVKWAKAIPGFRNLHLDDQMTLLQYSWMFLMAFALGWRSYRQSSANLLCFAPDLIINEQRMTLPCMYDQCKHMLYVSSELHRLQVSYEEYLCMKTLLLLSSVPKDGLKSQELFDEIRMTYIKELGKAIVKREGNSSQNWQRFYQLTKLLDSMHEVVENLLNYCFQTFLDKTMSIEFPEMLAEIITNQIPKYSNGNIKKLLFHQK

[2] = target: Glucocorticoid receptor (Homo sapiens) (UniProt P04150); experiment: GR-EFC Redistribution (AID 451; calls by dose curve; further: potency means the concentration at half of the fitted maximal effect); settings: CHO-K1 GR-EFC translocation, beta-gal luminescence, 2 h
Procedure, shortened: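 Translocation of GR-ED fusion to nuclear EA restores b-gal, read by luminescence after 1 h room-temperature detection. Engineered CHO-K1 biosensor cells, 1,000/well, exposed 2 h at 37 C to titrations up to 46 uM final.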

[3] = target: Mitogen-activated protein kinase 10 (Mus musculus) (UniProt Q61831); experiment: JNK3 AlphaScreen Assay (AID 530; active means well fitted curve in either direction with a large enough effect, not every such curve was filed as active;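 further: kinase came from lysate of stimulated human HepG2 cells; signal reports phosphorylation of biotinylated GST-cJun 1-79 at Ser73 with 10 µM ATP; on the % scale 0 is the no-effect control and ±100 the full control effect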); settings: JNK3 lysate, c-Jun phosphorylation; series mostly up to 57.1 µM
Procedure, shortened: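 Room-temperature AlphaScreen kinase assay; pre-activated HepG2 lysate as JNK3 source, biotin-GST-cJun(1-79) substrate, 10 uM ATP, compound 15 min preincubation.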

[4] = target: 3',5'-cyclic-AMP phosphodiesterase 4B (Homo sapiens) (UniProt Q07343); experiment: qHTS Assay for Inhibitors of PDE-IV (AID 607; active means well fitted activation curve with a large enough effect in the main read-out, with a control signal flat, not every such curve was filed as active; further: potency means the concentration at half of the fitted maximal effect); settings: HEK293 ACTOne CNG channel cells, membrane potential fluorescence; series mostly up to 22.9 µM
3',5'-cyclic-AMP phosphodiesterase 4B (Homo sapiens), sequence (Q07343 whole entry, looked up): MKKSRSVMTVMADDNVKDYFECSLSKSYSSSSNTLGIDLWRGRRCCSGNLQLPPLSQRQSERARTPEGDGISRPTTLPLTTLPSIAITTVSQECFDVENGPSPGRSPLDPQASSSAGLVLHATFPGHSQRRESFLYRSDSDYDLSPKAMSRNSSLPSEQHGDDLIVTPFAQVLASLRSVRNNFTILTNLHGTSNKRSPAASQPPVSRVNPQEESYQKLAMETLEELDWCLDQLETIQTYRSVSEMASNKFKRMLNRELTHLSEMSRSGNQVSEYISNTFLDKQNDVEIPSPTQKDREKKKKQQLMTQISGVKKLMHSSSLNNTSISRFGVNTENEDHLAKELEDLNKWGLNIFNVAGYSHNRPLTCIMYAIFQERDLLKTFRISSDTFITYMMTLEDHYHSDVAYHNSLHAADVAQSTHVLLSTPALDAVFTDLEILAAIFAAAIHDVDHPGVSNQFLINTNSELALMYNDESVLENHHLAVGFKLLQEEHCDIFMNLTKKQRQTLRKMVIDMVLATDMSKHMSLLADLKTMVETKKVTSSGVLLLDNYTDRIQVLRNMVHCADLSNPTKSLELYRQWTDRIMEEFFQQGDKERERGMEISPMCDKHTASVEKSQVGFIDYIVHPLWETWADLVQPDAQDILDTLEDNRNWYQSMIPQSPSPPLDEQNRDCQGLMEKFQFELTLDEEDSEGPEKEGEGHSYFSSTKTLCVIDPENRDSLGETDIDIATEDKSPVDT
Procedure, shortened: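 ACTOne HEK293 cells carry a modified cAMP-gated CNG channel and express endogenous PDE4; plated 1000 cells/well, compounds up to 22.9 uM final. Membrane-potential dye fluorescence (ex 535/em 590) was read; parental cells received 10 uM forskolin + 100 uM RO 20-1724.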

[5] = Cell Viability - N2a (AID 540); settings: N2a mouse neuroblastoma cell viability; activity change, negative = cytotoxicity: at 92.2 µM (top of the series);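 further: cells exposed to compound for 40 h at 37 °C; nearly all actives have a fitted effect of over 45% in size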; further: potency means the concentration at half of the fitted maximal effect;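 on activity change, negative = cytotoxicity: plate controls were DMSO alone for no effect and tamoxifen control for full effect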
Procedure, shortened: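 First, 1500 N2a cells per well incubate 5 hr at 37 °C; next, compounds are added and incubated 40 hr at 37 °C; finally CellTiter-Glo is added and luminescence read after 20 min, with AC50 derived by Hill modeling.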

[6] = Cell Viability - HUV-EC-C (AID 542); settings: HUV-EC-C endothelial cell viability, qHTS; series mostly up to 92.2 µM;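 further: cells exposed to compound for 40 hours; on the % scale 0 is the no-effect control and ±100 the full control effect; nearly all actives have a fitted effect of over 35% in size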
Procedure, shortened: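 Decrease in cellular ATP, quantified by luciferase luminescence, reflects toxicity in normal human vascular endothelial HUV-EC-C cells given compound for 40 hr in complete culture medium. Values are AC50s from concentration-response curves.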

[7] = Cell Viability - H-4-II-E (AID 543); settings: H-4-II-E rat hepatoma viability; series mostly up to 92.2 µM;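 further: cells exposed to compound for 40 hours; nearly all actives have a fitted effect of over 35% in size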; further: potency means the concentration at half of the fitted maximal effect
Procedure, shortened: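 Here, cytotoxicity is measured in the rat hepatoma line H-4-II-E as loss of intracellular ATP after 40 hr compound treatment, detected by luciferase luminescence.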

[8] = Cell Viability - Renal Proximal Tubule (AID 545); settings: renal proximal tubule cells viability, primary cells of rat origin; series mostly up to 91.7 µM;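 further: cells exposed to compound for 40 hours; nearly all actives have a fitted effect of over 40% in size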; further: potency means the concentration at half of the fitted maximal effect
Procedure, shortened: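 Primary rat renal proximal tubule cells (1000/well) were treated with compounds for 40 hr at 37 °C in complete medium. Intracellular ATP was measured by CellTiter-Glo luminescence, and AC50 values came from Hill-equation fits of concentration-response data.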

[9] = Cell Viability - Mesenchymal (AID 546); settings: mesenchymal cells viability, qHTS; series mostly up to 91.7 µM;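 further: cells exposed to compound for 40 hours before reading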
Procedure, shortened: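 AC50 values reflect the drop in intracellular ATP in a human kidney mesenchymal line derived from normal glomeruli. Treatment lasts 40 hr at 37 °C in complete medium, and the signal comes from CellTiter-Glo luminescence.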

[10] = Cellular Toxicity (caspase-3) HepG2 (AID 654); settings: HepG2 caspase-3 activation, luminescence, 0% = DMSO only, 100% = tamoxifen; series mostly up to 92.2 µM;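 further: cells exposed to compound for 16 hours before reading; 0% = DMSO alone and 100% = caspase signal from 100 µM tamoxifen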
Procedure, shortened: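 qHTS, HepG2, 1500 cells/well, complete medium; cpd 16 h 37 °C; Caspase-Glo 3/7, 20 min RT; lum. Norm: DMSO vs 100 uM tamoxifen; AC50 Hill fit.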

[11] = Cellular Toxicity (caspase-3) HUV-EC-C (AID 656); settings: HUV-EC-C cells, caspase-3 activation (apoptosis), vehicle = 0, 100 µM tamoxifen = 100%; series mostly up to 92.2 µM
Procedure, shortened: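 HUV-EC-C endothelial cells, 1000/well, were pre-incubated 5 hr at 37°C, then exposed to compounds for 16 hr at 37°C. Caspase-Glo 3/7 luminescence was read after 20 min at room temperature. AC50 came from Hill fits, normalized to DMSO and 100 uM tamoxifen.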

[12] = Cellular Toxicity (caspase-3) SHSY5Y (AID 657); settings: SH-SY5Y caspase-3 activation, DMSO zero, 10 µM staurosporine = 100%; series mostly up to 91.7 µM
Procedure, shortened: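 SH-SY5Y human neuroblastoma cells (1500/well) were treated with compounds for 16 h at 37 °C, then Caspase-Glo 3/7 luminescence was read after 1 h at room temperature. Data normalized to DMSO and 10 uM staurosporine; AC50 from Hill fits.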

[13] = Cellular Toxicity (caspase-3) BJ (AID 658); settings: BJ fibroblasts, luminescence, normalized: DMSO 0%, staurosporine 100%; series mostly up to 91.7 µM
Procedure, shortened: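 Readout: Caspase-Glo 3/7 luminescence increase in BJ cells after 16 hr treatment at 37 °C. Staurosporine and tamoxifen served as positive controls; AC50 values came from Hill modelling of data normalized to DMSO and 10 uM staurosporine.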

[14] = Cellular Toxicity (caspase-3) MRC-5 (AID 659); settings: MRC-5 cells, luminescence, normalized: DMSO 0%, 10 µM staurosporine 100%; series mostly up to 91.7 µM
Procedure, shortened: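 Concentration-dependent caspase 3/7 activation is measured in human normal lung fibroblasts (MRC-5) following 16-hour treatment. AC50 values come from standard Hill-equation modeling of luminescence normalized to DMSO and 10 uM staurosporine.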

[15] = Cellular Toxicity (caspase-3) Mesangial (AID 660); settings: mesangial cells, normalized: DMSO 0%, 100 µM tamoxifen 100%; series mostly up to 91.7 µM;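 further: combined caspase 3 and 7 activity read by Caspase-Glo luminescence; cells exposed to compound for 16 h before the caspase read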
Procedure, shortened: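 Concentration-response qHTS: compound-induced rise in caspase 3/7 luminescence in human mesangial cells after 16 h, normalized to DMSO and 100 uM tamoxifen controls.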

[16] = Cellular Toxicity (caspase-3) SK-N-SH (AID 661); settings: SK-N-SH caspase-3 activation, qHTS; series mostly up to 91.7 µM; further: potency means the concentration at half of the fitted maximal effect
Procedure, shortened: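 Caspase 3/7 activation is measured as a luminescence increase from aminoluciferin released by substrate cleavage in SK-N-SH cells after 16 hr compound treatment; values are AC50 from concentration-response curves.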

[17] = Cellular Toxicity (caspase-3) H-4-II-E (AID 663); settings: H-4-II-E rat hepatoma, scaled: DMSO 0%, 100 µM tamoxifen 100%; series mostly up to 92.2 µM;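 further: cells exposed to compound for 16 hr before readout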
Procedure, shortened: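 Apoptosis induction is scored as increased luminescence from caspase 3/7 substrate cleavage in rat hepatoma H-4-II-E cells exposed to compound for 16 hr. Activity is scaled between DMSO and 100 uM tamoxifen.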

[18] = Cellular Toxicity (caspase-3) Hek293 (AID 664); settings: HEK293 caspase-3 activation; caspase-3 activation: at 92.2 µM (top of the series), DMSO = 0%, 100 µM tamoxifen = 100%;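 further: cells exposed to compound for 16 h at 37 °C before readout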
Procedure, shortened: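 Activation of caspase-3/7 is measured as increased luminescence from cleaved peptide-aminoluciferin substrate in HEK293 cells treated 16 hours at 37 °C. AC50 values come from Hill-equation fits of concentration-response data.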

[19] = Cellular Toxicity (caspase-3) NIH 3T3 (AID 666); settings: NIH 3T3 caspase-3 activation, apoptosis/toxicity, 0% DMSO, 100% is 100 µM tamoxifen; series mostly up to 92.2 µM;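 further: caspase signal read after 16 h compound exposure; 0% = DMSO basal and 100% = 100 µM tamoxifen stimulation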
Procedure, shortened: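 Concentration-response qHTS in NIH 3T3 mouse fibroblasts scores caspase-3/7 activation as rising luminescence after 16 hr compound exposure. Signals are scaled between DMSO-only and 100 uM tamoxifen.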

[20] = Cell Viability - NIH 3T3 (AID 541); settings: NIH 3T3 cell viability, qHTS; activity change, negative = cytotoxicity: at 92.2 µM (top of the series);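 further: cells exposed to compound for 40 hours; plate controls were DMSO alone for no effect and tamoxifen positive control for full effect; nearly all actives have a fitted effect of over 25% in size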
Procedure, shortened: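 AC50 values reflect concentration-dependent loss of intracellular ATP in NIH 3T3 cells after 40 hr treatment in complete culture medium, quantified by luciferase-based luminescence.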

CN(C)CCC=C1c2ccccc2C=Cc2ccccc21
inactive: Potency [1] > 46 µM and > 20.6 µM | Potency [2] > 46 µM and > 20.6 µM and > 9.22 µM | outcome [3] | Potency [4]

CN1CCC(=C2c3ccccc3CC(=O)c3sccc32)CC1
inactive: Potency [1] > 46 µM and > 20.6 µM | Potency [2] > 46 µM and > 20.6 µM | outcome [3] | Potency [4]

CC(C)C(=O)Nc1ccc([N+](=O)[O-])c(C(F)(F)F)c1
active: activity change, negative = cytotoxicity [5] -119% | Potency [7] 39.8 µM
inactive: outcome [3] | outcome [6] | Potency [8] | outcome [9] | Potency [4] | outcome [10] | outcome [11] | outcome [12] | outcome [13] | outcome [14] | outcome [15] | Potency [16] | outcome [17] | Potency [18] | outcome [19]

Cn1c(=O)c2[nH]cnc2n(C)c1=O
inactive: outcome [3] | activity change, negative = cytotoxicity [5] 8.85% | Potency [20] | outcome [6] | Potency [7] | Potency [8] | outcome [9] | Potency [4] | outcome [10] | outcome [11] | outcome [12] | outcome [13] | outcome [14] | outcome [15] | Potency [16] | outcome [17] | Potency [18] | outcome [19]

Clc1ccc(C(c2ccccc2Cl)C(Cl)Cl)cc1 (centres undefined)
active: activity change, negative = cytotoxicity [5] -100% | caspase-3 activation [18] 133%
inactive: Potency [20] | outcome [6] | Potency [8] | outcome [9] | outcome [10] | outcome [11] | outcome [12] | outcome [13] | outcome [14] | outcome [15] | outcome [19]

Cc1cn([C@H]2C[C@H](N=[N+]=[N-])[C@@H](CO)O2)c(=O)[nH]c1=O
inactive: Potency [1] > 20.6 µM | outcome [3] | activity change, negative = cytotoxicity [5] -7.33% | Potency [20] | outcome [6] | Potency [7] | Potency [8] | outcome [9] | outcome [10] | outcome [11] | outcome [12] | outcome [13] | outcome [14] | outcome [15] | Potency [16] | outcome [17] | Potency [18] | outcome [19]

CCOC(=O)c1ncn2c1CN(C)C(=O)c1cc(F)ccc1-2
inactive: Potency [4]

CN1CCN(CCCN2c3ccccc3Sc3ccc(Cl)cc32)CC1
inactive: outcome [3] | Potency [4]

COc1cc2nc(N3CCN(C(=O)c4ccco4)CC3)nc(N)c2cc1OC
inactive: outcome [3] | Potency [4]

CN(C)CCOC(c1ccccc1)c1ccccc1
inactive: outcome [3] | Potency [4]

OCCN(CCO)c1nc(N2CCCCC2)c2nc(N(CCO)CCO)nc(N3CCCCC3)c2n1
inactive: outcome [3] | Potency [4]

CN(Cc1cnc2nc(N)nc(N)c2n1)c1ccc(C(=O)N[C@@H](CCC(=O)O)C(=O)O)cc1
inactive: outcome [3] | Potency [4]

COc1nc(C)nc(Cl)c1NC1=NCCN1
inactive: Potency [1] > 46 µM and > 20.6 µM | Potency [2] > 46 µM and > 20.6 µM | outcome [3] | Potency [4]

Cc1ccc(C(=O)Nc2ccc(S(=O)(=O)O)c3cc(S(=O)(=O)O)cc(S(=O)(=O)O)c23)cc1NC(=O)c1cccc(NC(=O)Nc2cccc(C(=O)Nc3cc(C(=O)Nc4ccc(S(=O)(=O)O)c5cc(S(=O)(=O)O)cc(S(=O)(=O)O)c45)ccc3C)c2)c1
inactive: Potency [1] > 46 µM | Potency [2] > 46 µM | outcome [3] | Potency [4]

O=C(c1ccc(OCCN2CCCCC2)cc1)c1c(-c2ccc(O)cc2)sc2cc(O)ccc12
inactive: Potency [1] > 46 µM and > 20.6 µM | Potency [2] > 46 µM and > 20.6 µM | Potency [4]

Clc1ccccc1C(c1ccccc1)(c1ccccc1)n1ccnc1
inactive: Potency [1] > 46 µM and > 20.6 µM | Potency [2] > 46 µM and > 20.6 µM | outcome [3] | Potency [4]

CN(C)C(=O)C(CCN1CCC(O)(c2ccc(Cl)cc2)CC1)(c1ccccc1)c1ccccc1
inactive and 3.79 µM (active): Potency [4]
inactive: Potency [1] > 46 µM and > 20.6 µM | Potency [2] > 46 µM and > 20.6 µM | outcome [3]

CS(=O)(=O)Nc1ccc([N+](=O)[O-])cc1Oc1ccccc1
inactive: outcome [3] | Potency [4]

COc1cc2c(c(OC)c1OC)-c1ccc(OC)c(=O)cc1[C@@H](NC(C)=O)CC2
inactive: outcome [3] | Potency [20] | outcome [6] | outcome [9] | Potency [4] | outcome [10] | outcome [11] | outcome [12] | outcome [13] | outcome [14] | outcome [15] | outcome [17] | Potency [18] | outcome [19]
active: Potency [5] 0.01 µM | Potency [7] 0.126 µM | Potency [8] 25.1 nM and 20 nM | Potency [16] 200 nM and 251 nM
